Screening data as filed in PubChem.
In the library only some 3.6% were active in any assay of this set; here they are far more common.
NadD block: inhibitors of Staphylococcus aureus NadD | purified NadD enzyme, colorimetric absorbance read-out | inhibition, % at 20 µM | 360,000 tested, 0.78% active; in the data active = inhibition above about 26%
NRP1-CendR mod: alters CendR peptide binding to human NRP-1. FAM-RPARPAR peptide binding to NRP-1, fluorescence polarization. inhibition, % at 25 µM. 360,000 tested, 0.85% active;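 active = inhibition or corrected inhibition above about 18%, plus a signal ratio from 0.5 to 1.5, limit read from the data, passing the limit was not always enough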
CRFR2-BP antag: antagonists of CRF-binding protein/CRF-R2 receptor complex; HEK293 CRF-R2/CRF-BP, CRF-induced calcium fluorescence; inhibition, % at 11.8 µM; 350,000 tested, 0.59% active;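 active = inhibition of the ligand-induced calcium signal above about 50% at the single tested concentration, limit read from the data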
FAS TE block: blocks the thioesterase domain of human fatty acid synthase; P49327; recombinant FAS-TE, OMFH fluorogenic substrate, fluorescence endpoint; inhibition, % at 15 µM; 360,000 tested, 0.67% active;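 active = compounds whose normalised, plate-corrected inhibition of enzyme fluorescence in the single-dose primary screen is 50% or more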;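 also: 0% = DMSO with enzyme and 100% = substrate without enzyme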
Myeloid diff MLP: compounds promoting myeloid differentiation; ER-HoxA9 myeloid progenitors, lysozyme-GFP differentiation, flow cytometry; calls only at 10 µM; 360,000 tested, 1% active; AID 624256;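 active = normalized GFP-positive differentiation at or above the plate's own cutoff, the solvent-only control mean plus 3 SD; inconclusive = no clear call, values can overlap the other calls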;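 also: cells exposed to compound for four days before flow analysis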
* marks the source's active call; other numbers are inactive results; i = inactive; ? = inconclusive; . = no result shown; + = active, no number.

SMILES	NadD block	NRP1-CendR mod	CRFR2-BP antag	FAS TE block	Myeloid diff MLP
O=C(N/N=C/c1ccc2c(c1)OCO2)c1cc(-c2ccccc2)nc2ccccc12	10	26*	-21	36	i
CCCCCCCCCCOC(=O)Cn1c(COc2ccccc2)[n+](C)c2ccccc21	10	5	-34	-28	i
CCC(=O)N1Cc2cc(C(=O)NCC(F)(F)F)nc(-c3cccc(-c4cncnc4)c3)c2[C@H]1CCO	-4	17	.	-14	i
COC(=O)C[C@@H]1CC[C@@H](NS(=O)(=O)c2cccc(OC)c2)[C@@H](CO)O1	.	-1	.	.	i
CC1CN(S(=O)(=O)c2cc(C(=O)NC(C)c3cccnc3)ccc2Cl)CC(C)O1 (stereo not drawn)	-3	20*	7	-6	i
O=C(O)c1cnc(-c2ccccc2)nc1Sc1ccc(Cl)cc1	2	-8	55*	6	i
CCOc1ccc(Oc2cc(NC(=O)c3ccco3)cc([N+](=O)[O-])c2)cc1	-2	4	25	42	i
Cc1ccc(S(=O)(=O)Nc2cc(C(=O)Nc3cc(C)cc(C)c3)ccc2Cl)cc1	1	18	55*	19	i
CCN1CCN(Cc2ccc(NC(=O)c3cc(NC(=O)N4CCNC4=O)cc(OC)c3)cc2C(F)(F)F)CC1	-12	-16	-4	-4	i
COc1ccc(O)c(/C=N/NC(=O)c2ccc(CSc3nc(C)cc(C)n3)cc2)c1	34*	-10	-17	17	?
O=c1c2c(C(F)(F)F)cc(C(F)(F)F)nc2[nH]n1-c1ccccc1	-1	-2	12	-4	i
CCC(C)[C@@H](NC(=O)OC(C)(C)C)c1nnc(S(=O)(=O)Cc2cccc(C)c2)o1 (stereo partly drawn)	-1	15	6	60*	i
N=C1C(c2ccccc2)=C(O)CN1NC(=O)c1ccc(Cl)cc1	11	10	-3	-5	i
CC(C)N=C(NS(=O)(=O)c1ccccc1)C(Cl)(Cl)Cl	-3	3	-10	-7	?
CC(=O)Nc1ccc(S(=O)(=O)N2CC3(C)CC2CC(C)(C)C3)cc1 (stereo not drawn)	0	-9	-16	0	i
CCOc1ccc2[nH]c(=O)c(CN(Cc3ccco3)Cc3nnnn3Cc3ccccc3)cc2c1	6	-12	-10	-5	i
CC(C)N1CC(O)=C(c2nc3ccccc3[nH]2)C1=N	-1	7	-1	-8	i
O=Cc1ccc(-c2ccccc2C(=O)O)o1	0	35*	9	-4	i
Cc1ccc(S(=O)(=O)C(C#N)c2nc3ccccc3nc2N2CCCC2)cc1 (stereo not drawn)	13	-55	-55	-2	+
CC[C@]12c3[nH]c4cc(-c5ccco5)ccc4c3CCN1C(=O)[C@@H](CC(=O)NCC13CC4CC(CC(C4)C1)C3)C[C@@H]2C(=O)N1CCN(C(=O)C2CC2)CC1	25	-27	-2	25	i
CCCCn1c(=N)n(CC(O)COc2cccc(C)c2)c2ccccc21 (stereo not drawn)	-1	-14	-48	-4	+
COc1cccc(-c2cc3nc(-c4ccccc4)cc(N4CCN(C(=O)c5ccoc5)CC4)n3n2)c1	20	-11	12	24	i
Cc1cc(C(=O)N/N=C/c2ccc([N+](=O)[O-])o2)c(C)o1	0	19	0	-1	i
Cc1cccc(C)c1NC(=O)C1(C)CSCC(=O)N1CCCN1CCOCC1 (stereo not drawn)	.	-8	.	.	i
CCCS(=O)(=O)N1CCC(C(=O)NCCCOC(C)C)CC1	-3	3	60*	-6	i
SMILES	NadD block	NRP1-CendR mod	CRFR2-BP antag	FAS TE block	Myeloid diff MLP
Cc1ccc2[nH]c3c(c2c1)CN(C(=O)CN1CC(C)OC(C)C1)CC3 (stereo not drawn)	-6	-58	6	-19	+
Cc1ccc(C(=O)Nc2nnc(CC(=O)N/N=C/c3ccc(O)c(O)c3)s2)cc1	37*	-18	-42	-3	i
Cc1ccc(OCCC(=O)OCC(=O)Nc2cc(S(=O)(=O)N(C)C)ccc2C)cc1	-5	3	-8	4	+
O=c1[nH]c(=O)c2cc([N+](=O)[O-])cc([N+](=O)[O-])c2[nH]1	1	7	6	2	i
Cc1ccccc1NC(=S)/C(=C(\[O-])c1ccc(C)c([N+](=O)[O-])c1)[n+]1ccccc1	5	1	-9	-14	i
O=c1[nH][nH]c2c1[C@H](CCc1cccc(Cl)c1)O[C@H](CCc1ccccc1)C2	8	-1	.	-110	i
CSc1nc2ccc(NC(=O)C3CC(=O)N(Cc4ccccc4)C3)cc2s1 (stereo not drawn)	0	-8	15	-14	+
Cc1ccc(NC2=CC(=O)CCC2)cc1C	-3	46*	10	-4	i
O=C(Cc1cccnc1)N[C@@H]1CC[C@H](CCn2cc(Cc3ccccc3)nn2)O[C@@H]1CO	.	13	.	.	i
O=C1c2cccc3c([N+](=O)[O-])ccc(c23)C(=O)N1c1nccs1	20	0	83*	-129	?
N=c1c2c(-c3ccccc3)c(-c3ccccc3)n(Cc3ccccc3)c2ncn1CCCn1ccnc1	22	-1	-17	-35	+
CC(NC(=O)c1ccc(Cn2cc([N+](=O)[O-])cn2)cc1)c1ccccc1 (stereo not drawn)	4	-10	8	-2	i
Clc1ccc2c(NCc3ccccn3)ccnc2c1	-4	2	4	-4	i
C[C@]12CC[C@H](O)C[C@@H]1CC[C@@H]1[C@@H]2CC[C@@]2(C)[C@H]1CCC(=O)[C@]21CCCO1	-3	-7	-15	-5	i
CCCCNC(=O)C1(C)CCC(=O)N1C1CC1 (stereo not drawn)	-3	0	.	-6	i
COc1ccccc1NC(=O)C1=C(C)NC(=O)NC1c1ccccc1F (stereo not drawn)	-2	20*	1	-4	i
O=C(N/N=C/c1cc(Br)cc([N+](=O)[O-])c1O)c1ccc(NC(=O)c2ccc(F)cc2)cc1	54*	-7	28	30	.
Cc1ccc(S(=O)(=O)N2CCC(c3nc4c(nnn4Cc4ccccc4)c(=O)[nH]3)CC2)cc1	11	2	64*	8	i
COc1ccc(Nc2cc(C)nc3ccc(OC)cc23)cc1	-6	29*	4	-4	.
CCN(CC)CC(=O)Nc1ccc(-c2nc3cc(NC(=O)CN(CC)CC)ccc3o2)cc1	-5	17*	-6	-6	i
Cc1cccn2c(=O)c(/C=C(\C#N)C(=O)NCc3ccco3)c(N3CCCCC3)nc12	2	-8	31	37	+
Cc1nc2ncccn2c1-c1csc(NCc2ccco2)n1	3	14	4	-7	+
O=C(O)CCCCCNC(=O)Nc1ccc2c(c1)OCCO2	-5	-3	6	-7	i
CCOC(=O)c1ccc(NC(=O)COC)cc1	1	3	2	0	i
